PI5P4Ka inh = qHTS for Inhibitors of phosphatidylinositol 5-phosphate 4-kinase (PI5P4K); Phosphatidylinositol 5-phosphate 4-kinase type-2 alpha (Homo sapiens), P48426; 330,000 tested, 1.2% active; AID 652105, 2013; PI5P4Kalpha enzyme, ADP-Glo luminescence, 60 min; hits give low values; max response, %; active = max response of -50% or lower; inconclusive = between -30% and -50%; inactive = -30% or higher; also: value at the top dose of about 77 µM
Target sequence (P48426 whole entry, looked up): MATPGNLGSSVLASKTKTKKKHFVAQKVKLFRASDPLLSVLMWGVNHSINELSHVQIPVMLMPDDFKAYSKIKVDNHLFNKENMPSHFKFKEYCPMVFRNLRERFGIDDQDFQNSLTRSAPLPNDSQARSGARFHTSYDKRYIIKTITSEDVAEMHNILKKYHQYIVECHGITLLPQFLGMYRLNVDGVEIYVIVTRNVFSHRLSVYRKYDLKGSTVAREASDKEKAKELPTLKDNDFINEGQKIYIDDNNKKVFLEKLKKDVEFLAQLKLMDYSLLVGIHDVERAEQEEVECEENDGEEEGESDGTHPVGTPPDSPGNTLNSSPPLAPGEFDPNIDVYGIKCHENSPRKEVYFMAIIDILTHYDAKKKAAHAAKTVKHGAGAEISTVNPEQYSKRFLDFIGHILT
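PI5P4Kalpha ADP-Glo assay; 5 microM ATP final; 60 min RT reaction; HEPES pH 7.4/EGTA/CHAPS, 5% DMSO; controls lacking substrate or enzyme; luminescent end-point.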
PGK inhibitor = qHTS Assay to Find Inhibitors of Phosphoglycerate Kinase; 380,000 tested, 0.043% active; Potency, µM (series often up to 57.5 µM), hits mostly inhibitors; PGK/GAPDH coupled, Kinase-Glo luminescence, 60 min; AID 602233, 2012; also: nearly all actives have a fitted effect of over 60% in size
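Recombinant glycosomal PGK reaction used 1,3-bisphosphoglycerate generated in-well by GAPDH (100nM final) in 100mM TEA pH 7.6, 5mM MgCl2, 0.01% Tween-20. After 60 minutes at room temperature, ATP was read by Kinase-Glo Plus luminescence end-point.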
Pin1 inhibitor = qHTS Assay to Find Inhibitors of Pin1 | Pin1 FP peptide displacement, HiFluor488, 10 min | Potency, µM (titrated, usually from 115 µM), most hits filed as inhibitors | 390,000 tested, 0.009% active | Peptidyl-prolyl cis-trans isomerase NIMA-interacting 1 (Homo sapiens), Q13526; active = well fitted inhibition curve with a large enough effect in the polarisation, with a control signal flat, not every such curve was filed as active; inconclusive = small, poorly fitted or top-dose-only effect, or effect the other way, or a change in a side signal; inactive = no such curve, though single readings can be large or run the other way; the % refers to the polarisation
Target sequence (Q13526 whole entry, looked up): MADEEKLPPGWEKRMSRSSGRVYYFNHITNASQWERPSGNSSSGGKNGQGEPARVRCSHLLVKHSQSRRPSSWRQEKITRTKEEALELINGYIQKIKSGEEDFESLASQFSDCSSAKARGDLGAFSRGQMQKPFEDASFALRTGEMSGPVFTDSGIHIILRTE
PI4K2A inh = qHTS for small molecular inhibitors of PI4K2A. Phosphatidylinositol 4-kinase type 2-alpha (Homo sapiens), Q9BTU6. purified PI4K2A, ADP-Glo luminescence, 1 h; hits give low values. activity change, negative = inhibition, % at 76.9 µM. 420,000 tested, 0.13% active; in the data active = activity change below about -50%; inconclusive = mostly about -30% to -49%
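In this quantitative HTS, ADP production by PI4K2A was quantified luminescently after 1 h at ambient temperature; 100 microM adenosine served as plate-quality control.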
Tb PFK inh = qHTS Assay to Find Inhibitors of T. brucei phosphofructokinase | 330,000 tested, 0.17% active | T. brucei PFK, ADP-Glo luminescence | ATP-dependent 6-phosphofructokinase (Trypanosoma brucei brucei), O15648 | Potency, µM (doses to about 57.5 µM), usual class: inhibitors; also: nearly all actives have a fitted effect of over 60% in size
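Compounds were pin-transferred as a titration series up to 57 uM into substrate buffer (0.5 mM F6P, 0.1 mM ATP, pH 8.0), then 1.25 nM PFK was added and reactions ran 45 min before ADP-Glo detection.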
A number is an active result. This excerpt belongs to a sample that is enriched for hits. Unless noted, calls follow the shape of the dose curve; as a rule, active = well fitted curve in the direction sought with a large enough effect; inconclusive = small, poorly fitted or top-dose-only effect, or another doubt; inactive = no such curve, though single readings can be large; an effect the other way counts as inactive or inconclusive.

`C#CCOCCOCCOCCNc1nc(N2CCN(C(=O)CCCCCCCCCCNC(=O)Cn3cc(CCCCCN)nn3)CC2)nc(N2CCN(C(=O)CCCCCCCCCCNC(=O)[C@H]([C@@H](C)CC)n3cc(CCCCN=C(N)N)nn3)CC2)n1` gave PI5P4Ka inh -71.7, PGK inhibitor inactive, Pin1 inhibitor inactive, PI4K2A inh inactive and Tb PFK inh inconclusive.
`O=C1C=C(O)c2c(O)cccc2C1=O` gave Tb PFK inh inactive.
Screening O=C(CCc1nc(-c2ccccc2F)no1)NCCc1ccccc1F returned PI4K2A inh inactive.
For O=S1(=O)N=C(Sc2ccc3c(c2)OCCO3)c2ccccc21 the results were Pin1 inhibitor inactive.
Screening O=C(OCC#CCSc1nnc(-c2cccc3ccccc23)o1)c1sc(Cl)c(Cl)c1Cl returned Pin1 inhibitor inactive.
For COc1cccc(-c2cc(NC=O)c3ncc(-c4ccc(C(C)=O)cc4)n3c2)c1 the results were PI5P4Ka inh -68 and PI4K2A inh inactive.
O=CN/C=C/c1cc(O)ccc1O was read as PI5P4Ka inh -64.4, PGK inhibitor inactive, Pin1 inhibitor inconclusive, PI4K2A inh inactive and Tb PFK inh 30.1µM.
`NCCCNc1ncnc2ccc(-c3ccc4c(c3)OCO4)cc12` gave Pin1 inhibitor inactive.
COc1cc2c(cc1OC)CN(C(=O)[C@H](C)N[C@@H](CCc1ccccc1)C(=O)O)[C@H](C(=O)O)C2 was read as PI4K2A inh inactive.
Cc1cccc(OCC(=O)Nc2ccc(C(=O)Nc3ccccc3C(=O)O)cc2)c1 was read as PI5P4Ka inh -52, PGK inhibitor inactive and PI4K2A inh inactive.
N#C/C(=C\c1ccc(-c2ccccc2C(=O)O)o1)c1nc2ccccc2[nH]1 was read as PI5P4Ka inh -69, PGK inhibitor inactive, Pin1 inhibitor inconclusive, PI4K2A inh inactive and Tb PFK inh inactive.
`O=C(COc1ncnc2ccccc12)NCc1ccc2c(c1)OCO2` gave PI5P4Ka inh inactive, PGK inhibitor inactive, Pin1 inhibitor inactive, PI4K2A inh inactive and Tb PFK inh inactive.
For CC(=O)Nc1sc2c(c1-c1nccs1)CCNC2 the results were Pin1 inhibitor inactive.
C#CCOCCOCCOCCNc1nc(N2CCN(C(=O)CCCCCCCCCCNC(=O)[C@H]([C@@H](C)CC)n3cc(CCCCCN)nn3)CC2)nc(N2CCN(C(=O)CCCCCCCCCCNC(=O)[C@H]([C@@H](C)CC)n3cc(CCCCN=C(N)N)nn3)CC2)n1 was read as Tb PFK inh inactive.
For CCOC(=O)c1nn(-c2ccc(OC)cc2)c(=O)c2c(NC(=O)Cc3ccccc3)scc12 the results were Pin1 inhibitor inactive.
`O=C(NN1C(=O)/C(=C/c2ccc(O)c(O)c2)SC1=S)c1ccccc1` gave PI5P4Ka inh -53, PGK inhibitor inconclusive, Pin1 inhibitor inactive, PI4K2A inh inactive and Tb PFK inh inactive.
`Cc1c(C(=O)O)sc2nc(/C=C/c3cccc(F)c3)[nH]c(=O)c12` gave PI5P4Ka inh -55, PGK inhibitor inactive, Pin1 inhibitor inactive, PI4K2A inh inactive and Tb PFK inh inactive.
O=S1(=O)c2ccc(N3CC[C@@H](O)C3)cc2O[C@H]2CCN1C2 was read as PI4K2A inh inactive.
For Cc1cc(-c2cc(-c3ccc(Cl)cc3)nc(N)c2C#N)co1 the results were PI5P4Ka inh -68.8, PGK inhibitor inactive, Pin1 inhibitor inactive, PI4K2A inh inactive and Tb PFK inh inactive.
`Cc1ccc(-c2cc(-c3ccc(F)cc3)c(C#N)c(N)n2)o1` gave PI5P4Ka inh -67.2, PGK inhibitor inactive, Pin1 inhibitor inconclusive, PI4K2A inh inactive and Tb PFK inh inactive.
C=CC(=O)Nc1cccc(Oc2ccnc3[nH]ccc23)c1 was read as PI5P4Ka inh -71.6, PGK inhibitor inactive, Pin1 inhibitor inconclusive and PI4K2A inh inactive.
`O=C(N/N=C\C=C\c1ccco1)c1cncc(Br)c1` gave PI5P4Ka inh -53, PGK inhibitor inactive, Pin1 inhibitor inconclusive, PI4K2A inh inactive and Tb PFK inh inactive.
O=C(NCc1ccccc1)N1CCC(c2nc3ccc(Cl)cc3[nH]2)CC1 was read as PI4K2A inh inactive.
`O=Nc1c(-c2c(O)[nH]c3cc(Br)ccc23)[nH]c2ccccc12` gave PI5P4Ka inh -75, PGK inhibitor inactive, Pin1 inhibitor inactive, PI4K2A inh inactive and Tb PFK inh inactive.
COc1ccc(S[C@]2(C(=O)N3CCN(c4ncccn4)CC3)CC(=O)N(C(=O)Nc3ccc(C)c(Cl)c3)[C@@H]2c2ccc(OC)cc2)cc1 was read as PI4K2A inh inactive.
For Oc1c(Br)cc(/C=N/n2c(-c3ccccc3)n[nH]c2=S)c(Br)c1O the results were Tb PFK inh inactive.
Cc1cccc(NC(=O)CNCC(=O)Nc2cccc(C)c2C)c1C was read as PI5P4Ka inh inactive, PGK inhibitor inactive, Pin1 inhibitor inactive, PI4K2A inh inactive and Tb PFK inh inactive.
`COc1ccc(O)c(/C=N/NC(=S)Nc2cccc(S(=O)(=O)N(C)C)c2)c1` gave PI5P4Ka inh -56, PGK inhibitor inactive, Pin1 inhibitor inactive, PI4K2A inh inactive and Tb PFK inh inactive.
Screening CC(=O)N1CCN(c2cccc(Nc3nn4c(=O)c5ccccc5nc4s3)c2)CC1 returned Pin1 inhibitor inactive.
`COc1ccc(/C=C2\SC(=O)NC2=S)cc1OC` gave PI5P4Ka inh -70.4, PGK inhibitor inactive, Pin1 inhibitor inconclusive, PI4K2A inh inactive and Tb PFK inh inactive.
Cc1ccc(N(C)S(=O)(=O)c2ccc3c(c2)CCC(=O)N3)cc1C was read as Pin1 inhibitor inactive.
Screening Cc1ccc(-c2nc3ccccc3nc2-c2ccccc2)cc1 returned PI5P4Ka inh inactive, PGK inhibitor inactive, Pin1 inhibitor inactive, PI4K2A inh inactive and Tb PFK inh inactive.
For Cc1ccc(-c2onc3ccc(C(=O)/C=C/N(C)C)cc23)cc1 the results were PI5P4Ka inh inconclusive, PGK inhibitor inactive, Pin1 inhibitor inactive, PI4K2A inh inactive and Tb PFK inh inactive.
Screening O=C(O)/C=C/c1cn(-c2ccccc2)nc1-c1ccc(-c2ccc([N+](=O)[O-])cc2)o1 returned PI5P4Ka inh -60, PGK inhibitor inconclusive, Pin1 inhibitor inconclusive, PI4K2A inh inactive and Tb PFK inh inactive.
